According to PubChem BioAssay (Tox21):
Values joined by “and” are separate entries in the source; they are usually repeats but may differ in a detail not shown here. Equal values may be shown once. Records with an inconclusive call do not appear. A call without a number means that no potency is given here. Active and inactive are the calls of the source. Calls follow the shape of the dose curve; as a rule, active = well fitted cell-killing curve with a large enough effect in the repeat runs; inconclusive = weak or mixed curves, or effect the other way; inactive = no such curve, though single readings can be large or run the other way.

assay: qHTS assay to identify small molecule agonists of the RXR signaling pathway - cell viability counter screen (AID 1159529); conditions: RXR-alpha-bla HEK293T viability, CellTiter-Glo, 16 h; series mostly up to 76.8 µM; also: nearly all actives have a fitted effect of over 50% in size
Text: National Center for Advancing Translational Sciences [NCATS]
NIH Chemical Genomics Center [NCGC]
U.S. Environmental Protection Agency [EPA]
National Institutes of Environmental Health Sciences [NIEHS]
National Toxicology Program [NTP]
U.S. Food and Drug Administration [FDA]
The Retinoid X receptor (RXR), a nuclear hormone receptor expressed in liver, spleen, placenta, epidermis, central nervous system. These receptors are able to form homo and heterodimers with other nuclear receptors and due to this heterodimerizing ability, RXR functions as master regulators producing diverse physiological effects. Three subtypes of RXR exist; alpha, beta and gamma. Retinoid X receptor alpha (RXR-alpha) has potential roles in metabolic signaling pathways, skin alopecia, dermal cysts, cardiac development, insulin sensitization etc. Therefore screening environmental chemicals on RXR-alpha signaling can be used for the studies focused on such therapeutic applications. For quantification of RXR-alpha ligands signaling, GeneBLAzer RXR alpha-UAS-bla HEK 293T (Life Technologies, Carlsbad, CA) cells containing a beta-lactamase reporter-gene under control of Retinoid X receptor-alpha response element were used to screen Tox21 10K library. The cytotoxicity of the Tox21 compound library against the RXR-alpha HEK 293T cell line was tested in parallel by measuring cell viability using CellTiter-Glo assay (Promega Corporation, Madison, WI) in the same wells.
Tox21 Assay Protocol Summary:
RXR-alpha HEK 293T cells were dispensed at 2,000 cells/6 uL of assay medium containing 2% charcoal-stripped FBS using a Multidrop Combi (ThermoFisher Scientific, Waltham, MA) dispenser. The assay was performed in black wall/clear-bottom 1536-well plates (Greiner Bio-One North America Inc. Monroe, NC). Tetraoctyl ammonium bromide was used as a positive control in the cytotoxicity screen. After the assay plates were incubated at 37 C and 5% CO2 for 5 hr, 23 nL of compounds dissolved in DMSO, positive control or DMSO only were transferred to the assay plate by a Pintool station (Kalypsys, San Diego, CA). The assay plates were incubated at 37 C and 5% CO2 for 16 hr. One uL of LiveBLAzer B/G FRET substrate (Life Technologies) was added using a Flying Reagent Dispenser (FRD) (Aurora Discovery, San Diego, CA) and the plates were incubated at room temperature for 2 hr. Fluorescence intensity (405 nm excitation, 460/530 nm emission) was measured using an Envision plate reader (PerkinElmer, Shelton, CT). For cytotoxicity, 4 uL/well of CellTiter-Glo reagent was added into the assay plates using an FRD. After 30 min incubation at room temperature, the luminescence intensity was measured using a ViewLux plate reader (PerkinElmer).
Potency is read from the fitted curve at half-maximal effect.

Row | SMILES | Potency
1 | CCCOC(=O)c1cc(O)c(O)c(O)c1 | inactive
2 | O=C(O)CCc1ccccc1 | inactive
3 | CC(=O)Nc1ccc(C(=O)CCl)cc1 | inactive
4 | CN(C)c1ccc2nc3ccc(=[N+](C)C)cc-3sc2c1 | inactive
5 | OCCN1CCNCC1 | inactive
6 | O=C(Oc1ccccc1)c1ccccc1O | inactive
7 | CCCCCCCCCCCCCC[P+](CCCC)(CCCC)CCCC | 6.13 µM (active) and 11 µM (active)
8 | O=C(O)c1cc(Cl)cc(Cl)c1 | inactive
9 | Cc1cc(OCCOCC[N+](C)(C)Cc2ccccc2)ccc1C(C)(C)CC(C)(C)C | 10.9 µM (active) and 4.77 µM (active)
10 | CC(N)=O | inactive
11 | Cc1cccc([N+](=O)[O-])c1C(=O)O | inactive
12 | O | inactive
13 | CC1COC(=O)O1 (stereo not given) | inactive
14 | C=C(C)C(=O)O | inactive
15 | CC(C)(C)c1ccc(O)c(C(C)(C)C)c1 | 21.8 µM (active) and 24.5 µM (active)
16 | CCN(CC)CCOc1ccc(/C(=C(\Cl)c2ccccc2)c2ccccc2)cc1 | 15.8 µM (active) and 10.7 µM (active)
17 | CCCCC(CC)COC(=O)CC(C(=O)OCC(CC)CCCC)S(=O)(=O)O (stereo not given) | 21.1 µM (active) and 43.6 µM (active)
18 | CCN(CC)C(=O)Nc1ccc(OCC(O)CNC(C)(C)C)c(C(C)=O)c1 (stereo not given) | inactive
19 | c1cc(C(c2ccc(OCC3CO3)cc2)C(c2ccc(OCC3CO3)cc2)c2ccc(OCC3CO3)cc2)ccc1OCC1CO1 (stereo not given) | inactive
20 | Cc1ccc(S(=O)(=O)Oc2ccc(N=Nc3ccc(-c4ccc(N=Nc5c(O)ccc6cc(S(=O)(=O)O)cc(S(=O)(=O)O)c56)c(C)c4)cc3C)cc2)cc1 | inactive

Row | SMILES | Potency
21 | NC(N)=NC(=O)Cc1c(Cl)cccc1Cl | inactive
22 | Cc1ccc(-c2cc(C(F)(F)F)nn2-c2ccc(S(N)(=O)=O)cc2)cc1 | 48.8 µM (active) and 21.9 µM (active)
23 | Nc1cc(S(=O)(=O)O)cc2cc(S(=O)(=O)O)cc(O)c12 | inactive
24 | CCCCC/C=C/CC1CC(=O)OC1=O (stereo not given) | inactive
25 | Cc1scc2c1N(C(=O)CN1CCN(C)CC1)c1ccccc1NC2=O | inactive
26 | CCCCCC(=O)O[C@]1(C(C)=O)CC[C@H]2[C@@H]3CCC4=CC(=O)CC[C@]4(C)[C@H]3CC[C@@]21C | 19.4 µM (active) and 23.9 µM (active)
27 | NNCCc1ccccc1 | inactive
28 | NC12CC3CC(CC(C3)C1)C2 | inactive
29 | O=C(O)Cn1cnnn1 | inactive
30 | CC(C)CCOC(=O)c1ccc(N(C)C)cc1 | inactive
31 | CNCCC(Oc1ccc(C(F)(F)F)cc1)c1ccccc1 (stereo not given) | 27.2 µM (active) and 23.9 µM (active)
32 | CC(=O)OCCOCCOCCOC(C)=O | inactive
33 | C#CC(C)(CC)OC(=O)c1ccccc1C(=O)O (stereo not given) | inactive
34 | O=C(O)CP(=O)(O)O | inactive
35 | OCCOCCN1CCN(C(c2ccccc2)c2ccc(Cl)cc2)CC1 (stereo not given) | 21.6 µM (active)
36 | CCCNC(C)C(=O)Nc1ccccc1C (stereo not given) | inactive
37 | Cc1cc(C(C)(C)C)c(O)c(C(C)(C)C)c1 | inactive
38 | N[C@@H]1CONC1=O | inactive
39 | c1ccc2cc3c(ccc4ccccc43)cc2c1 | inactive
40 | C=CS(=O)(=O)O | inactive
